Compound activity from PubChem BioAssay.
OPRM1-OPRD1 ag: OPRM1-OPRD1 heterodimerization agonism; P35372+P41143; cells, luminescence; activation, % at 9.3 µM; actives 0.3% (n = 340,000); in the data active = activation above about 18%;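 note: 0% = vehicle-treated cells and 100% = reference agonist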
Target sequence (P35372 whole entry, looked up): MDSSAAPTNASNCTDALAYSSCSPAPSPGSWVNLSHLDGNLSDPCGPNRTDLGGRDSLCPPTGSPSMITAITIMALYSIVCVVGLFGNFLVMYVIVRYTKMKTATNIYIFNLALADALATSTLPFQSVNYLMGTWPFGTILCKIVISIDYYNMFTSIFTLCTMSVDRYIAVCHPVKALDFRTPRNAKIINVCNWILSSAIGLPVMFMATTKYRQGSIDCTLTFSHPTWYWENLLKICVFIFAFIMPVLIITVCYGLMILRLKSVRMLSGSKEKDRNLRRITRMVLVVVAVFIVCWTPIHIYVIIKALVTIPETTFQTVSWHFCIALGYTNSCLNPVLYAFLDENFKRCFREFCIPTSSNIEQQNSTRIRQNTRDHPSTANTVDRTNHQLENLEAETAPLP
Target sequence (P41143 whole entry, looked up): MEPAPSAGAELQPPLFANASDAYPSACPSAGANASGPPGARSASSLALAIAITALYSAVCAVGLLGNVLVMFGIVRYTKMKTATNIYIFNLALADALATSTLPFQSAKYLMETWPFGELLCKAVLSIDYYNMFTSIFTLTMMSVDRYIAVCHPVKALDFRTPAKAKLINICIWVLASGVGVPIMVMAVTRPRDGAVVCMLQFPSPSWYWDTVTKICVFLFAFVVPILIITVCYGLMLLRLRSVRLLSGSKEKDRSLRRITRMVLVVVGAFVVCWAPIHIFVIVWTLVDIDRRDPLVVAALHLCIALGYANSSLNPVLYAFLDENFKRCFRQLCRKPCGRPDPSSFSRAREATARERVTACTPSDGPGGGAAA
MOR-DOR inv ag: mu-delta opioid heterodimer inverse agonism; P35372+P41143; cell-based MOR-DOR heterodimer luminescence; inhibition, % at 9.3 µM; actives 0.21% (n = 340,000); in the data active = inhibition above about 22%, passing the limit was not always enough;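 note: 0% = cells with DMSO and 100% = wells without cells with DMSO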
PolyA inhibitor: yeast polyadenylation inhibition; actives 0.02% (n = 300,000); AID 1875; activity score, % at 12 µM; S. cerevisiae SKY197-pL101 polyadenylation reporter, beta-gal luminescence; efflux-impaired pdr1/pdr3 knockout yeast; score 100 = 6 SD above DMSO;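 active = lowest replicate activity score at least 50, where 100 means six control SD above control mean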;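 note: yeast exposed to compound for 9 h at 30 °C; higher score means more reporter readthrough which indicates perturbed polyadenylation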
NALP1 yeast inh: inhibitors of NALP1 inflammasome in yeast; inhibition, % at 10 µM; AID 2071; actives 0.61% (n = 280,000); S. cerevisiae NALP1/ASC/caspase-1 growth, X-gal OD620, 72 h; in the data active = inhibition mostly above about 24%, no sharp cut-off; inactive = mostly below about 32%
HTR5A ag: activates human HTR5A in OPRM1-OPRD1 agonist counter-screen. P47898. HTR5A agonist assay, luminescence, cell-based. activation, % at 9.3 µM. actives 0.61% (n = 340,000). AID 504692; in the data active = activation mostly above about 9.5%, no sharp cut-off; inactive = mostly below about 7.6%;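 note: 0% = cells with vehicle only and 100% = reference agonist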
HTR5A inv ctr: counter-screen for OPRM1-OPRD1 inverse agonists: human HTR5A inverse agonism; HTR5A cell line, luminescence; actives 0.083% (n = 340,000); inhibition, % at 9.3 µM; P47898; in the data active = inhibition mostly above about 23%, no sharp cut-off; inactive = mostly below about 18%;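 note: 0% = cells with DMSO and 100% = no-cell wells with DMSO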
The depositor's hits bear a star; · = not tested or not shown. Rows were chosen to be rich in hits. Some 1.6% of all compounds tested hit in one or more screens of this group.

SMILES | OPRM1-OPRD1 ag | MOR-DOR inv ag | PolyA inhibitor | NALP1 yeast inh | HTR5A ag | HTR5A inv ctr
CCCCn1c(N)c(N(CC(C)C)C(=O)c2oc3ccc(OCC)cc3c2C)c(=O)[nH]c1=O | 0 | 0 | 8 | 36* | -4 | -16
O=C(c1ccco1)N1CCC(c2nc3c(nnn3Cc3c(Cl)cccc3Cl)c(=O)[nH]2)CC1 | 0 | -3 | -5 | 14 | 1 | -30
CCOc1ccc(C(=O)c2ccncc2)cc1 | 1 | -5 | 20 | 4 | 2 | -21
O=C(O)c1cccc(CN2C(=O)c3ccccc3C2=O)c1 | -3 | 16 | 4 | 5 | 3 | -12
Cc1cccc(Nc2nc(CC(=O)O)cs2)c1 | 0 | 1 | -40 | 0 | 11* | 5
COc1cccc(C=O)c1OCCCOc1cccc2cccnc12 | -3 | 17 | -15 | 29* | 3 | -10
CCCc1ccc(C(=O)NNC(=O)c2ccc(Br)cc2)cc1 | 3 | -13 | 10 | 16 | 0 | -1
COc1ccc(-c2ccccc2)cc1NCc1ccc(OC)c(OC)c1 | 0 | 0 | -6 | 44 | 4 | 11
Cc1ccc(NC(=O)c2ccc(NC(=O)c3ccccc3)cc2)cc1C | 5 | -24 | 0 | 3 | 13* | -2
CC1CN(C(=O)c2cc(Br)c(Br)s2)CC(C)O1 (stereo unspecified) | -2 | 8 | · | · | 0 | -1
O=C(Oc1ccc(Cl)c2cccnc12)c1cccc([N+](=O)[O-])c1 | -1 | 5 | -15 | 58* | 1 | 20
Cc1ccc(C(=O)NCC(=O)OCC(=O)N(CC(C)C)c2c(N)n(Cc3ccccc3)c(=O)[nH]c2=O)cc1 | 0 | 3 | 2 | · | 4 | -1
CN(CC(=O)Nc1ccc(Cl)cc1)S(=O)(=O)c1cccc2cccnc12 | -1 | 6 | -5 | 37* | -4 | 11
COc1ccc(S(=O)(=O)N2CCC(C(=O)NCCC(=O)NC3CC3)CC2)cc1 | -2 | 10 | 11 | 34* | 0 | -31
CCCc1nnc(SCC(=O)NC2CC2)n1C | 1 | -4 | -4 | -2 | -1 | 3
CN(Cc1ccccc1C#N)S(=O)(=O)c1cccs1 | 1 | -9 | -24 | 2 | 3 | -9
COc1ccc(N2CCN(C(=O)CC34CC5CC(CC(C5)C3)C4)CC2)c([N+](=O)[O-])c1 | 6 | -31 | -19 | 22 | 5 | -13
N#Cc1ccc(CN2CCN(C(=O)c3ccc(S(=O)(=O)NCc4ccco4)cc3)CC2)cc1 | 0 | -2 | · | · | 12* | -42
CC1CCCN(C(=O)CN(C)S(=O)(=O)c2ccc3c(c2)c(=O)n(C)c(=O)n3C)C1 (stereo unspecified) | -2 | 12 | -1 | 3 | -1 | -15
CN(Cc1ccccc1F)C(=O)CN1c2cccc3cccc(c23)S1(=O)=O | -1 | 7 | 12 | · | 3 | -7
NC(=S)N/N=C/c1ccc(-c2cc(Cl)c(Cl)cc2Cl)o1 | 5 | -27 | -37 | -12 | 12* | -30
Cc1cccc(C)c1OCC(O)CN1CCC(CN2C(=O)c3cccc4cccc(c34)C2=O)CC1 (stereo unspecified) | -1 | 4 | 20 | 43* | 2 | -18
O=C(Nc1ccccc1)c1cccc(N2C(=O)CCC2=O)c1 | -5 | 22 | -3 | 15 | -2 | -1
Cc1ccc(C(=O)N/C(=C/c2cccs2)C(=O)NCCc2c[nH]c3ccccc23)cc1 | -1 | 8 | -1 | 6 | 14* | -24
CCCCn1c(N)c(N(CCOC)C(=O)c2ccc(Cl)c(S(=O)(=O)N3CCCCC3)c2)c(=O)[nH]c1=O | 0 | 1 | 21 | · | 0 | -37
SMILES | OPRM1-OPRD1 ag | MOR-DOR inv ag | PolyA inhibitor | NALP1 yeast inh | HTR5A ag | HTR5A inv ctr
COc1cccc(OCC(=O)NC2CCS(=O)(=O)C2)c1 (stereo unspecified) | -1 | 6 | · | · | -3 | 8
Cc1ccc(C)c(NC(=O)CN(C)C(=O)COc2ncnc3sccc23)c1 | -2 | 9 | 0 | 22 | 0 | 12
O=C(CSc1cccc[n+]1[O-])Nc1cc2c(cc1Cl)C(=O)c1ccccc1C2=O | 1 | -6 | -8 | 55* | 1 | -4
O=C(Nc1cccc([N+](=O)[O-])c1)c1ccc2c(c1)C(=O)N(c1ccccn1)C2=O | 0 | 1 | 5 | 15 | -3 | 11
CCCCn1c(SCC(=O)NC2CC2)nc2ccccc2c1=O | -2 | 13 | -9 | 10 | 1 | 2
CC12CC(NC(=O)N1c1cccc(C(=O)N3CCCCC3)c1)c1ccccc1O2 (stereo unspecified) | -3 | 18 | -10 | 7 | 0 | 21
COc1cc(N2CCC(O)CC2)ccc1Nc1nnc(Cl)c(Nc2ccccc2S(C)(=O)=O)n1 | -1 | 6 | · | · | -9 | 26*
CCc1ccc(NC(=S)N2CCC(NC(=O)c3ccccc3)CC2)cc1 | -2 | 10 | 1 | 8 | -3 | 8
O=C(CN1C(=O)NC2(CCOc3ccccc32)C1=O)N1CCCCC1 (stereo unspecified) | -1 | 4 | · | · | 4 | -10
Cc1[nH]nc2nc(SCC(=O)NCCC3=CCCCC3)n(-c3ccc(Br)cc3)c(=N)c12 | 25* | -124 | 14 | 24 | 15* | -56
O=C(OCc1nc2ccccc2s1)c1ccc([N+](=O)[O-])o1 | 9 | -55 | -7 | 10 | 20* | -24
O=C(O)c1cc(-c2ccc(/C=C3\NC(=O)N(c4ccccc4)C3=O)o2)ccc1Cl | -4 | 20 | 10 | 30* | -2 | -7
CCS(=O)(=O)Nc1ccc(C(=O)CC2(O)C(=O)Nc3ccc(Br)cc32)cc1 (stereo unspecified) | -2 | 8 | 1 | -2 | 8 | 31
COc1ccccc1Cc1nc2ccccc2n1S(=O)(=O)c1ccc(Cl)cc1 | 0 | -1 | -9 | 25 | 1 | -24
N#Cc1c(C(F)(F)F)cc(-c2ccccc2Cl)[nH]c1=O | 1 | -5 | 0 | 38 | 12* | -20
O=C(CSc1nc(-c2ccccc2)cs1)Nc1nccs1 | 13 | -70 | 4 | 18 | 11* | -27
COc1ccc(NC(=O)c2[nH]c(C)c(C(C)=O)c2C)cc1 | 2 | -9 | -6 | -1 | 12* | 2
O=C(COc1ccccc1)NS(=O)(=O)c1ccc(Cl)cc1 | -2 | 9 | 13 | 0 | 12* | -10
COc1ccc2c(c1)CC/C2=N\OC(=O)c1cccc(C)c1 | 7 | -33 | -56 | 36 | 14* | -1
Nc1cc(=O)nc(SCC(=O)N(C2CCCCC2)C2CCCCC2)n1-c1ccccc1 | 3 | -17 | -8 | 2 | 13* | -12
CCCn1c(SC(C(=O)Nc2cccc(OC)c2)c2ccccc2)nc2ccccc2c1=O (stereo unspecified) | 0 | 1 | 4 | · | 13* | -44
CC(NCC(O)COc1ccccc1)C1COc2ccccc2O1 (stereo unspecified) | 5 | -22 | -13 | 31 | 12* | -43
